D2 PAM-1: potentiates the human D2 dopamine receptor allosterically; DiscoveRx D2 beta-arrestin cells, luminescence, 90 min; 100% = 57 uM dopamine signal; 360,000 compounds, 0.23% hits; potentiation, % (no concentration beside the values); P14416; in the data active = potentiation above about 50%; inconclusive = mostly about 30% to 49%
Target sequence (P14416 whole entry, looked up): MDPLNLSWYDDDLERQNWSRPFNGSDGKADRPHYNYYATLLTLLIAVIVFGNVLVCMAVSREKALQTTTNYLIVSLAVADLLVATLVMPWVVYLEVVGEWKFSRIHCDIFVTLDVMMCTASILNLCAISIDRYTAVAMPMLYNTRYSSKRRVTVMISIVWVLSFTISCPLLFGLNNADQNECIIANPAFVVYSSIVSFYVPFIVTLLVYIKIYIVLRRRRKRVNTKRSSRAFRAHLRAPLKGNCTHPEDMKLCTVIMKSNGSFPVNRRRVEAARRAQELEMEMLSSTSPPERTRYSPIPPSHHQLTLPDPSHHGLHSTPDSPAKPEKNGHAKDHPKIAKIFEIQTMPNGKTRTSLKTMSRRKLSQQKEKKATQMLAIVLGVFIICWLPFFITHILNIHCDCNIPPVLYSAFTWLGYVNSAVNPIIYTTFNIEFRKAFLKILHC
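D2 cells co-treated with compound plus 50 nM dopamine (EC20) for 90 min at 37 deg C to detect potentiation. Beta-arrestin recruitment was read as enzyme-fragment luminescence after 1 h at ambient temperature. Full response was set by 57 uM dopamine.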
D2 ag-1: activates the human D2 dopamine receptor | P14416 | HEK293 T-REx D2 cells, calcium flux agonist mode | activation, % at 2 µM | 340,000 compounds, 0.53% hits | AID 485358;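 active = activation over 3 SD above normal in the single-dose calcium agonist read, cut at about 30% in these data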; note: 0% is about no effect
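Tetracycline-induced HEK293 T-REx cells with force-coupled D2 receptor, plated overnight at 30 C, loaded with no-wash calcium dye. After a 10 s baseline, compound was pin-added and calcium flux read kinetically for 180 s; calcium rises flagged agonists.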
D2 antag: D2 dopamine receptor (human) antagonism; HEK293 TREx D2 cells, calcium flux, dopamine EC80; inhibition, % at 10 µM; 340,000 compounds, 2% hits; AID 485344; in the data active = inhibition above about 30%; inactive = below that, where a call was filed; note: 0% is about no effect
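Tetracycline-induced HEK293 TREx cells expressing D2 receptor forced-coupled to calcium signalling, loaded with no-wash calcium dye. Compounds added and calcium flux read 180 s, then dopamine added at EC80 and read a further 180 s.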
D2 PAM-2: D2 dopamine receptor (human) potentiation; P14416; HEK293 T-REx D2, calcium flux, EC20 dopamine potentiation; potentiation, % at 10 µM; 340,000 compounds, 0.34% hits;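 active = potentiation over 3 SD above the plate norm, cut at about 30% in these data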; note: 0% is about no effect
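Calcium flux readout, no-wash dye, 1 read/s. Inducible HEK293 Trex D2 line, overnight 30 C. Compound alone 180 s (agonist flags), then EC20 dopamine, another 180 s to score potentiation.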
D2 ag-2: activates the human D2 dopamine receptor. P14416. DiscoveRx PathHunter D2 beta-arrestin, luminescence, 90 min; 100% = 57 uM dopamine signal. activation, % (test concentration not listed). 360,000 compounds, 0.084% hits; in the data active = activation above about 40%; inconclusive = between about 15% and that limit
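DiscoveRx PathHunter D2 beta-arrestin cells (2,100/well) attached overnight, then compound-stimulated 90 min at 37 C in HBSS/10 mM HEPES/0.1% Tween-20 buffer; beta-galactosidase complementation read by luminescence after 1 h at ambient temperature. Dopamine 57 uM final (EC100) as control.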
D3 arrestin ag: activates human D3 dopamine receptor beta-arrestin recruitment | shares compounds with D2 ag-1 | DiscoveRx D3 beta-arrestin cells, luminescence, 90 min | Potency, µM (doses to about 76.9 µM), inactives show at the top dose activation, usual class: activators | 2,300 compounds, 4% hits;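 note: potency is the fitted concentration of half-maximal effect; 100% = dopamine control response; nearly all actives have a fitted effect of over 70% in size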
D2 ag-3: counter-screen for D3 agonists: human D2 dopamine receptor agonism; shares compounds with D2 ag-1; AID 720507; 2,300 compounds, 5.9% hits; Potency, µM (doses to about 76.9 µM), for inactives: top-dose activation, actives largely listed as activators; DiscoveRx PathHunter D2 beta-arrestin, luminescence, 90 min; response scale: percent relative to full dopamine signal; note: potency is the fitted concentration of half-maximal effect; % of control where 0% means no effect; nearly all actives have a fitted effect of over 70% in size
* = called active by the depositor; ? = inconclusive; . = no result shown. Compounds with a hit are over-represented: about 2.4% of the library has one in this group of screens. Unless noted, calls come from the whole dose curve; as a rule, active = well fitted activation curve with a large enough effect; inconclusive = small, poorly fitted or top-dose-only effect; inactive = flat fitted curve, though single readings scatter.

SMILES	D2 PAM-1	D2 ag-1	D2 antag	D2 PAM-2	D2 ag-2	D3 arrestin ag	D2 ag-3
Cc1ccc(NC(=O)CSc2nc3nc(C)c(Cc4ccccc4)c(C)n3n2)cc1	.	0.5	.	-8.7	.	.	.
CCOC(=O)C1CCN(C(=O)Nc2ccc3oc(C)nc3c2)CC1	-3.2	.	.	.	-1.7	.	.
CCn1cc(C(=O)N2CCc3ccccc3C2)c(=O)c2cc(S(=O)(=O)N3CCCCC3)ccc21	.	68.1*	-14.1	-21.0	.	.	.
Cc1cn2c(=O)c(C(=O)N3CCN(c4ccccc4)CC3)cnc2s1	-23.0	0.3	-12.0	6.1	-2.5	-8.5%	-1.9%
Brc1ccccc1-c1nnc(COc2ncnc3ccccc23)o1	-4.5	1.2	-7.3	-12.5	-1.7	.	.
COc1cccc(N2CCN(CC(=O)Nc3ccc(-n4cnnn4)cc3)CC2)c1	-1.1	1.5	8.7	-4.3	5.1	.	.
O=C(CN1C(=O)c2ccccc2C1=O)NC(Cc1ccccc1)C(=O)O (configuration not stated)	-9.5	.	.	.	-0.3	.	.
COc1ccccc1N1CCN(CC(O)COc2ccc(S(=O)(=O)N3CCOCC3)cc2)CC1 (configuration not stated)	-19.2	71.3*	92.3*	-16.9	?	-6.4%	?
CN(Cc1ccccc1)C(=O)c1ccc(NC(=O)Cc2cccc(NC(=O)C3CCCN(C(=O)C4CCC4)C3)c2)cc1 (configuration not stated)	-14.4	0.6	-3.9	8.5	-3.0	-2.8%	5.7%
COCCn1c(C)cc(O)c(C(c2ccccc2OC)N2CCCCC2)c1=O (configuration not stated)	.	-0.1	.	4.1	.	.	.
OC(COCc1cccs1)CN1CCN(c2cccc(Cl)c2)CC1 (configuration not stated)	-24.4	67.0*	43.4*	-19.9	?	2.8%	?
O=C(N/C(=C/c1ccc(F)cc1)C(=O)N1CCOCC1)c1ccccc1	-7.3	-0.1	0.1	2.5	-8.1	-7.7%	-3.4%
COc1ccc([C@H]2CC(=O)C=C(c3ccc(O)cc3)C2)cc1OC	9.9	14.0	-9.9	9.1	1.3	16.3%	8.9%
Cn1c(CC(=O)NNC(=O)c2ccc(F)cc2Cl)nc2ccccc21	-2.5	0.4	2.6	7.0	-2.1	.	.
C=CCOc1ccc(Br)cc1CNCC	-8.1	62.0*	67.4*	-28.3	-3.3	9.4%	?
N#Cc1ccc(NC(=O)CN2CCN(c3ccccn3)CC2)cc1	21.4	77.2*	68.4*	-29.7	48.2*	?	39.8µM*
CCn1c(=O)cc(OCC(=O)N(C)c2ccc(OC)cc2)c2ccccc21	.	-1.2	.	8.8	.	.	.
O=C(COc1ccc(Br)cc1)NNC(=O)c1ccc(-n2cncn2)c([N+](=O)[O-])c1	4.9	0.1	17.7	2.4	-3.4	29.4%	2.2%
Cc1cc(OCCn2c(CCNC(=O)C3CCCCC3)nc3ccccc32)ccc1Cl	.	2.5	.	9.5	.	.	.
O=S(=O)(NCCCN1CCN(c2ccccc2F)CC1)c1cccc2cccnc12	0.8	.	.	.	-3.5	16.6%	13.6%
CCSc1nc(CC)c2c(c1C#N)CCCC2	-4.8	56.1*	-2.3	-19.5	-1.0	-3.6%	9.4%
Cc1cc(C)cc(Nc2cc(=O)n(C3CCCCC3)c(=O)[nH]2)c1	-1.3	1.3	6.3	3.3	1.1	.	.
Cc1ccccc1NC(=O)NCCCN1CCN(c2ccccc2)CC1	-21.1	77.4*	79.2*	-22.5	?	?	?
O=C(NCc1nc2ccccc2[nH]1)C1=C[C@@H](C2CC2)C[C@@H](OCc2ccc(CO)cc2)O1	-40.1	1.8	8.2	2.4	0.9	.	.

High-throughput results as filed in PubChem BioAssay.
